Assay results reported in PubChem BioAssay AID1159580 (chemical genetic matrix, 2015).
Where “and” joins values, the source holds several entries; their conditions need not be identical. Equal entries are not always repeated. About 2,000 (36%) of roughly 5,500 compounds were called active. Inconclusive results (about 18%) are left out. Rule as the data show it: active = normalized growth mostly below about 0.91 (no sharp cut-off); inconclusive = no clear call, values can overlap the other calls; inactive = mostly above about 0.92. Some of the results follow.

Experiment: chemical genetic growth profiling, strain panel (AID 1159580);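 also: tested at 20 µM; growth read once vehicle control cultures reached saturation at 30 °C; 1 = growth at the plate median or of vehicle wells; lower values mean less growth of the strain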
Settings: S. cerevisiae deletion strains, growth OD

Measured: normalized growth

CC(C)=CCCC1(C)C=Cc2c(O)c3c(c(CC=C(C)C)c2O1)OC12C(=CCCC1C(C)(C)O[C@@]2(C/C=C(\C)C(=O)O)C(=O)O)C3=O (some centres not stated)
0.263 (active) and 0.923 (inactive): locus YJL095W, strain BCK1, stronger effect = lower value
0.501 (active) and 0.921 (inactive): locus YHR030C, strain SLT2, stronger effect = lower value
inactive: locus YAL021C, strain ccr4, stronger effect = lower value 0.996 | locus YBR021W, strain FUR4, stronger effect = lower value 1.03 | locus YBR171W, strain sec66, stronger effect = lower value 1 | locus YBR279W, strain paf1, stronger effect = lower value 0.933 | locus YCL016C, strain dcc1, stronger effect = lower value 0.92 | locus YCL069W, strain vba3, stronger effect = lower value 0.941 | locus YCR088W, strain abp1, stronger effect = lower value 0.988 | locus YDL005C, strain med2, stronger effect = lower value 1.03 | locus YDL040C, strain nat1, stronger effect = lower value 0.999 | locus YDL185W, strain tfp1, stronger effect = lower value 0.964 | locus YDR001C, strain nth1, stronger effect = lower value 0.999 | locus YDR069C, strain doa4, stronger effect = lower value 0.923 | locus YDR195W, strain ref2 1.12 | locus YDR334W, strain swr1, stronger effect = lower value 0.991 | locus YEL037C, strain rad23, stronger effect = lower value 0.987 | locus YEL061C, strain CIN8 (second series), stronger effect = lower value 0.963 | locus YER016W, strain bim1, stronger effect = lower value 0.957 | locus YER110C, stronger effect = lower value 0.953 | locus YFR010W, strain ubp6, stronger effect = lower value 0.919 | locus YGL078C, strain dbp3, stronger effect = lower value 0.998 | locus YGL167C, strain pmr1, stronger effect = lower value 0.996 | locus YGL227W, strain vid30, stronger effect = lower value 1.04 | locus YGL240W, strain doc1, stronger effect = lower value 0.989 | locus YGR252W, strain gcn5, stronger effect = lower value 0.902 | locus YHR013C, strain ard1, stronger effect = lower value 0.96 | locus YHR079C, strain IRE1 (second series), stronger effect = lower value 0.979 | locus YHR079C, strain IRE1, stronger effect = lower value 0.94 | locus YHR094C, strain hxt1, stronger effect = lower value 0.973 | locus YHR200W, strain rpn10, stronger effect = lower value 0.952 | locus YIL073C, strain SPO22, stronger effect = lower value 0.873 | locus YIL125W, strain kgd1, stronger effect = lower value 0.961 | locus YIR030C, strain dcg1, stronger effect = lower value 0.942 | locus YJL092W, strain hpr5, stronger effect = lower value 0.949 | locus YJL115W, strain asf1, stronger effect = lower value 1.04 | locus YJL129C, strain trk1, stronger effect = lower value 0.973 | locus YJL134W, strain LCB3, stronger effect = lower value 0.929 | locus YJL154C, strain vps35, stronger effect = lower value 1.01 | locus YJL168C, strain set2, stronger effect = lower value 0.971 | locus YJR066W, strain TOR1, stronger effect = lower value 0.909 | locus YKL009W, strain mrt4, stronger effect = lower value 1.11 | locus YKL068W, stronger effect = lower value 0.981 | locus YKL085W, strain MDH1 (second series), stronger effect = lower value 0.968 | locus YKL085W, strain MDH1, stronger effect = lower value 0.968 | locus YKR026C, strain gcn3, stronger effect = lower value 1 | locus YKR091W, strain srl3, stronger effect = lower value 0.998 | locus YLL001W, strain dnm1, stronger effect = lower value 0.932 | locus YLL026W, stronger effect = lower value 0.985 | locus YLL041C, strain sdh2, stronger effect = lower value 0.992 | locus YLR102C, strain apc9, stronger effect = lower value 0.988 | locus YLR113W, strain HOG1, stronger effect = lower value 0.882 | locus YLR258W, strain gsy2, stronger effect = lower value 0.924 | locus YLR357W, strain rsc2, stronger effect = lower value 1.01 | locus YLR370C, strain arc18, stronger effect = lower value 0.988 | locus YLR384C, strain iki3, stronger effect = lower value 1.02 | locus YML120C, strain ndi1, stronger effect = lower value 0.964 | locus YML124C, strain tub3, stronger effect = lower value 0.948 | locus YMR078C, strain ctf18, stronger effect = lower value 0.973 | locus YMR129W, stronger effect = lower value 0.935 | locus YMR263W, strain SAP30, stronger effect = lower value 0.936 | locus YNL067W, strain RPL9B, stronger effect = lower value 0.917 | locus YNL183C, strain NPR1, stronger effect = lower value 0.895 | locus YNL248C, strain rpa49, stronger effect = lower value 0.935 | locus YNL250W, strain rad50, stronger effect = lower value 0.956 | locus YNL271C, strain bni1, stronger effect = lower value 0.947 | locus YNL298W, strain CLA4, stronger effect = lower value 0.963 | locus YNL322C, strain KRE1 (second series), stronger effect = lower value 1.04 | locus YNR049C, strain mso1, stronger effect = lower value 0.986 | locus YOL012C, strain htz1 0.267 | locus YOR001W, strain rrp6, stronger effect = lower value 0.901 | locus YOR070C, strain gyp1, stronger effect = lower value 0.931 | locus YOR080W, strain dia2, stronger effect = lower value 1.03 | locus YOR083W, strain WHI5, stronger effect = lower value 0.909 | locus YOR136W, strain idh2, stronger effect = lower value 0.94 | locus YOR231W, strain MKK1, stronger effect = lower value 0.942 | locus YOR265W, strain rbl2, stronger effect = lower value 0.945 | locus YOR290C, strain snf2, stronger effect = lower value 0.944 | locus YOR316C, strain cot1, stronger effect = lower value 0.979 | locus YPL078C, strain atp4, stronger effect = lower value 0.897 | locus YPL106C, strain sse1, stronger effect = lower value 0.993 | locus YPL240C, strain hsp82, stronger effect = lower value 0.955 | locus YPL256C, strain CLN2, stronger effect = lower value 0.893 | locus YPR119W, strain clb2, stronger effect = lower value 0.956 | locus YPR141C, strain kar3, stronger effect = lower value 0.962 | locus YPR167C, strain met16, stronger effect = lower value 0.939
active: locus YAL026C, strain drs2, stronger effect = lower value 0.813 | locus YAL030W, strain snc1, stronger effect = lower value 0.915 | locus YBL061C, strain skt5, stronger effect = lower value 0.918 | locus YBR009C, strain hhf1, stronger effect = lower value 0.86 | locus YBR023C, strain chs3, stronger effect = lower value 0.844 | locus YBR229C, strain ROT2, stronger effect = lower value 0.903 | locus YBR231C, strain swc5, stronger effect = lower value 0.861 | locus YCL011C, strain gbp2, stronger effect = lower value 0.887 | locus YCL029C, strain bik1, stronger effect = lower value 0.907 | locus YDL035C, strain GPR1, stronger effect = lower value 0.782 | locus YDL074C, strain BRE1, stronger effect = lower value 0.685 | locus YDL101C, strain DUN1, stronger effect = lower value 0.834 | locus YDL192W, strain arf1, stronger effect = lower value 0.766 | locus YDR101C, strain arx1, stronger effect = lower value 0.869 | locus YDR137W, strain rgp1, stronger effect = lower value 0.498 | locus YDR159W, strain sac3, stronger effect = lower value 0.694 | locus YDR162C, strain NBP2, stronger effect = lower value 0.377 | locus YDR297W, strain sur2, stronger effect = lower value 0.861 | locus YDR318W, strain mcm21, stronger effect = lower value 0.81 | locus YDR335W, strain msn5, stronger effect = lower value 0.881 | locus YDR388W, stronger effect = lower value 0.884 | locus YDR392W, strain spt3, stronger effect = lower value 0.283 | locus YDR502C, strain sam2, stronger effect = lower value 0.864 | locus YEL003W, strain gim4, stronger effect = lower value 0.907 | locus YEL061C, strain CIN8, stronger effect = lower value 0.89 | locus YER015W, strain faa2, stronger effect = lower value 0.84 | locus YER111C, strain swi4, stronger effect = lower value 0.91 | locus YER155C, strain BEM2 (second series), stronger effect = lower value 0.546 | locus YER155C, strain BEM2, stronger effect = lower value 0.879 | locus YER167W, strain BCK2, stronger effect = lower value 0.807 | locus YGL086W, strain mad1, stronger effect = lower value 0.851 | locus YGL173C, strain kem1, stronger effect = lower value 0.701 | locus YGL248W, strain PDE1, stronger effect = lower value 0.792 | locus YGL253W, strain hxk2, stronger effect = lower value 0.85 | locus YGR078C, strain PAC10, stronger effect = lower value 0.753 | locus YGR135W, strain pre9, stronger effect = lower value 0.863 | locus YHR027C, strain rpn1, stronger effect = lower value 0.814 | locus YHR129C, strain ARP1, stronger effect = lower value 0.808 | locus YHR142W, strain chs7, stronger effect = lower value 0.702 | locus YIL066C, strain RNR3, stronger effect = lower value 0.804 | locus YJL095W, strain BCK1 (second series), stronger effect = lower value 0.609 | locus YJL164C, strain tpk1, stronger effect = lower value 0.86 | locus YJL166W, strain qcr8, stronger effect = lower value 0.851 | locus YJL187C, strain SWE1 (second series), stronger effect = lower value 0.789 | locus YJR043C, strain POL32, stronger effect = lower value 0.822 | locus YKL160W, strain elf1, stronger effect = lower value 0.896 | locus YKR001C, strain vps1, stronger effect = lower value 0.739 | locus YLR027C, strain aat2, stronger effect = lower value 0.911 | locus YLR039C, strain RIC1, stronger effect = lower value 0.366 | locus YLR058C, strain SHM2, stronger effect = lower value 0.803 | locus YLR221C, strain rsa3, stronger effect = lower value 0.823 | locus YLR262C, strain YPT6 (second series), stronger effect = lower value 0.402 | locus YLR268W, strain sec22, stronger effect = lower value 0.772 | locus YLR320W, strain mms22, stronger effect = lower value 0.646 | locus YLR330W, strain CHS5, stronger effect = lower value 0.845 | locus YLR342W, strain FKS1 (second series), stronger effect = lower value 0.77 | locus YLR342W, strain FKS1, stronger effect = lower value 0.818 | locus YLR371W, strain rom2, stronger effect = lower value 0.738 | locus YLR418C, strain cdc73, stronger effect = lower value 0.509 | locus YML016C, strain PPZ1, stronger effect = lower value 0.907 | locus YML032C, strain rad52, stronger effect = lower value 0.828 | locus YMR058W, strain fet3, stronger effect = lower value 0.258 | locus YMR125W, strain sto1, stronger effect = lower value 0.848 | locus YMR205C, strain PFK2, stronger effect = lower value 0.812 | locus YMR223W, strain ubp8, stronger effect = lower value 0.825 | locus YMR231W, strain pep5, stronger effect = lower value 0.762 | locus YMR307W, strain GAS1, stronger effect = lower value 0.317 | locus YNL071W, strain lat1, stronger effect = lower value 0.463 | locus YNL128W, strain TEP1, stronger effect = lower value 0.797 | locus YNL153C, strain GIM3, stronger effect = lower value 0.847 | locus YNL209W, strain ssb2, stronger effect = lower value 0.783 | locus YNL233W, strain BNI4, stronger effect = lower value 0.823 | locus YNL307C, strain MCK1, stronger effect = lower value 0.437 | locus YNL322C, strain KRE1, stronger effect = lower value 0.923 | locus YNR052C, strain pop2, stronger effect = lower value 0.846 | locus YOL147C, strain pex11, stronger effect = lower value 0.867 | locus YOR061W, strain CKA2, stronger effect = lower value 0.831 | locus YOR069W, strain VPS5, stronger effect = lower value 0.847 | locus YOR106W, strain vam3, stronger effect = lower value 0.697 | locus YOR144C, strain elg1, stronger effect = lower value 0.888 | locus YOR184W, strain ser1, stronger effect = lower value 0.632 | locus YOR270C, strain vph1, stronger effect = lower value 0.517 | locus YPL051W, strain arl3, stronger effect = lower value 0.664 | locus YPL055C, strain LGE1, stronger effect = lower value 0.734 | locus YPR163C, strain tif3, stronger effect = lower value 0.524 | strain wtn01, stronger effect = lower value 0.817
